Measurements taken from article PMC5540273 (PLoS ONE, 2017).
Like-named read-outs stand apart in the source and are kept apart here.

Assays:
Conditions in all cases: n = 1
FAK = system: T1, FAK
T1 construct: gene PTK2

FER = system: FER
FES = system: FES
FGFR1 = system: FGFR1
FGFR2 = system: FGFR2
FGFR3 = system: FGFR3
FGFR4 = system: FGFR4
FGR = system: FGR
FLT1 = system: FLT1
FLT3-autoinhibited = system: FLT3-autoinhibited
[1] = concentration: 1 μM, replicates: in singlicate
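Also: KINOMEscan kinase panel screen.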

Structure (SMILES)	%Inh (FAK; [1])	%Inh (FER; [1])	%Inh (FES; [1])	%Inh (FGFR1; [1])	%Inh (FGFR2; [1])	%Inh (FGFR3; [1])	%Inh (FGFR4; [1])	%Inh (FGR; [1])	%Inh (FLT1; [1])	%Inh (FLT3-autoinhibited; [1])	%Inh (FAK; 1 µM)	%Inh (FER; 1 µM)	%Inh (FES; 1 µM)	%Inh (FGFR1; 1 µM)	%Inh (FGFR2; 1 µM)	%Inh (FGFR3; 1 µM)	%Inh (FGFR4; 1 µM)	%Inh (FGR; 1 µM)	%Inh (FLT1; 1 µM)	%Inh (FLT3-autoinhibited; 1 µM)
Fc1cc(Cl)ccc1Nc1ccnc2cc(-c3ccc(CN4CCCCC4)o3)ccc12 [GW560116]	0%	5%	0%	0%	0%	0%	0%	31%	15%	0%	–	–	–	–	–	–	–	–	–	–
COc1cc2ncn(-c3cc(OCC4CCCO4)c(C(N)=O)s3)c2cc1OC (stereo not shown) [GSK204607]	0%	9%	11%	0%	0%	24%	0%	29%	20%	0%	–	–	–	–	–	–	–	–	–	–
O=S(=O)(c1ccc(-c2ccnc3[nH]ccc23)cc1)N1CCCC1 [GSK846226]	0%	12%	0%	0%	0%	12%	2%	16%	22%	8%	–	–	–	–	–	–	–	–	–	–
Cn1ccc2ncnc(Oc3cccc(C(=O)Nc4ccccc4)c3)c21	5%	8%	4%	0%	0%	0%	6%	5%	54%	15%	–	–	–	–	–	–	–	–	–	–
COc1cccc(NC(=O)NC2CCN(c3ccnc(Nc4ccc(F)cc4)n3)C2)c1 (stereo not shown) [GSK1379721]	0%	0%	0%	0%	0%	6%	1%	0%	11%	0%	–	–	–	–	–	–	–	–	–	–
Cc1cccc(-c2nc(Nc3cccc(C(N)=O)c3)c3ccccc3n2)n1 [GW876019]	0%	0%	25%	0%	17%	1%	0%	58%	42%	0%	–	–	–	–	–	–	–	–	–	–
CN(C)CCN(C)C(=O)c1cc(-c2ccncc2)c(-c2ccc(Cl)c(O)c2)o1.Cl.Cl [SB-710397]	0%	0%	0%	0%	0%	5%	0%	16%	43%	0%	–	–	–	–	–	–	–	–	–	–
COc1cccc(-c2cc(-c3c[nH]nc3-c3ccccn3)ccn2)c1 [GW680338]	0%	0%	9%	0%	0%	1%	6%	19%	3%	0%	–	–	–	–	–	–	–	–	–	–
CCCc1ccc(S(=O)(=O)NC2CCN(c3ccnc(Nc4ccc(F)cc4)n3)C2)cc1 (stereo not shown) [GSK1379715]	0%	0%	0%	0%	0%	2%	11%	23%	18%	0%	–	–	–	–	–	–	–	–	–	–
Cc1ccccc1-n1cnc2c(N)ncnc21 [SKF-97510]	0%	4%	0%	0%	0%	0%	0%	0%	0%	0%	–	–	–	–	–	–	–	–	–	–
Cc1csc(-c2nc(Nc3ccncc3)c3ccccc3n2)n1 [GW869640]	3%	7%	10%	17%	6%	6%	16%	7%	19%	26%	–	–	–	–	–	–	–	–	–	–
Nc1nc(-c2nccs2)c(-c2ccnc3ccccc23)s1 [GW693542]	0%	15%	0%	8%	0%	0%	8%	9%	24%	0%	–	–	–	–	–	–	–	–	–	–
Cc1ccc(NC(=O)Nc2cccc(C(F)(F)F)c2)cc1 [GSK955403]	–	–	–	–	–	–	–	–	–	–	1%	0%	0%	1%	0%	5%	0%	0%	23%	0%
Cn1ccc2ncnc(Oc3ccc(Nc4nc5ccccc5[nH]4)cc3)c21	0%	0%	0%	3%	0%	0%	0%	9%	0%	0%	–	–	–	–	–	–	–	–	–	–
CC(C)(C)c1ccc(C(=O)Nc2cn3cc(Cl)ccc3n2)cc1	0%	4%	0%	12%	0%	0%	0%	0%	43%	0%	–	–	–	–	–	–	–	–	–	–
O=C(O)COc1ncnc2cc(-c3ccc4[nH]ncc4c3)sc12	5%	0%	7%	23%	1%	0%	0%	0%	0%	39%	–	–	–	–	–	–	–	–	–	–
